Measurements as given in PubChem BioAssay AID411 (National Center for Advancing Translational Sciences (NCATS), 2006).
Among all 72,000 compounds or so, about 1,600 (2.2%) were called active. A call without a number means that no potency is given here. Calls follow the shape of the dose curve; as a rule, active = well fitted inhibition curve with a large enough effect; inconclusive = small, poorly fitted or top-dose-only effect; inactive = flat fitted curve, though single readings scatter. The full list was thinned out, with actives kept by preference.
Also: nearly all actives have a fitted effect of over 40% in size.
Potency is read from the fitted curve at half-maximal effect.

The compounds below were run against Luciferin 4-monooxygenase (Photinus pyralis) (UniProt P08659) (assay: qHTS Assay for Inhibitors of Firefly Luciferase). Details: purified firefly luciferase, luminescence, 8 min; series mostly up to 57.1 µM.
Sequence of Luciferin 4-monooxygenase (Photinus pyralis) (P08659 whole entry, looked up): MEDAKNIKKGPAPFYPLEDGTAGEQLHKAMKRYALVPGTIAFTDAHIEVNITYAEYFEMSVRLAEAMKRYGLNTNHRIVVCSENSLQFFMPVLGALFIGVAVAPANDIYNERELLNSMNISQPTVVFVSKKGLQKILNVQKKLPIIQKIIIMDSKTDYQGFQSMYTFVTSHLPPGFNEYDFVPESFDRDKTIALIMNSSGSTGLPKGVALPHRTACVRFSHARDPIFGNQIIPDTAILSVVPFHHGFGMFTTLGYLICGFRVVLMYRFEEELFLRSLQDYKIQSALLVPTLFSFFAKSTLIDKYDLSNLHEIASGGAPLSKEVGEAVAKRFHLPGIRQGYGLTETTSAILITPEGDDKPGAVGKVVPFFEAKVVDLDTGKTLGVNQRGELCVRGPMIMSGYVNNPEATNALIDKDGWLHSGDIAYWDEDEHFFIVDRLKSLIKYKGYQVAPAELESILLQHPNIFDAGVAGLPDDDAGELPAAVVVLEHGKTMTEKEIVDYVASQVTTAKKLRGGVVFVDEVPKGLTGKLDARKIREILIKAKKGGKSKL
In short: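 Firefly luciferase (PKLight detection mix) with 10 uM ATP in pH 7.2 imidazole buffer (KCl, MgCl2, Tween 20, BSA). Compounds tested across a concentration series (qHTS). Luminescence read after 8 min at ambient temperature.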
For `CCOC(=O)NCc1ccc2c(c1)OCO2`, the Potency was “inactive”.
In the case of `COc1ccc(NC(=O)c2c(C)oc3c2CCCC3)cc1`, the Potency is reported as “inactive”.
With `Cc1ccc(C(=O)CSc2nc3ccccc3c(=O)n2N)o1` the Potency was “inactive”.
`Nc1ccc(-c2nnc(-c3ccc(-c4ccccc4)cc3)o2)cc1` was tested, and the Potency was “inactive”.
With `N[C@H](C(=O)O)c1ccc(C(=O)O)c(O)c1` the Potency was “inactive”.
In the case of `CCOc1ccc(N(CC(=O)NCc2ccc(OC)cc2)S(=O)(=O)c2c(C)noc2C)cc1`, the Potency is reported as “inactive”.
With `CCOC(=O)CCc1c(C)c2ccc(OCc3nn[nH]n3)c(C)c2oc1=O` the Potency was “inactive”.
For `CCn1c(SCC(=O)Nc2nc3ccc(OC)cc3s2)nnc1-c1ccoc1C`, the Potency was “inactive”.
In the case of `N#CCCN(CCC#N)c1nnc(-c2ccccc2)s1`, the Potency is reported as “inactive”.
With `Cc1ccc(-c2noc(-c3ccccc3C(=O)NCC3CCCO3)n2)cc1` (stereo not given) the Potency was 12.6 µM (active).
For `O=C(NCc1ccco1)c1sc2cccc(F)c2c1Cl`, the Potency was “inactive”.
With `COc1ccc2nc(N3CCCC(O)C3)c(C#N)cc2c1` (stereo not given) the Potency was 12.6 µM (active).
With `CN(c1nc2ccccc2n2c(-c3ccco3)nnc12)S(=O)(=O)c1ccccc1` the Potency was “inactive”.
For `CCOP1(=O)C=C(C(C)(C)C)OC1c1ccc(F)cc1` (stereo not given), the Potency was “inactive”.
In the case of `O=C(NCc1ccccn1)c1cc2ccccc2oc1=O`, the Potency is reported as “inactive”.
`COCCNc1ncnc2ccc(-c3cccnc3)cc12` was tested, and the activity change, negative = inhibition was -1.48% [at 2.29 µM] (inactive).
In the case of `Cc1ccc(-c2noc(CCC(N)=O)n2)cc1`, the Potency is reported as “inactive”.
For `CCOC(=O)c1cc(NC(=O)c2cccnc2)cc(C(=O)OCC)c1`, the Potency was “inactive”.
For `COc1ccc(C(=O)Nc2ccc3c(c2)OCO3)cc1OC`, the Potency was 12.6 µM (active).
In the case of `FC(F)Oc1ccccc1C1CC(c2ccc(Br)s2)Nc2ncnn21` (stereo not given), the Potency is reported as “inactive”.
In the case of `O=C(c1cc(-c2ccccc2O)on1)N1CCCC1`, the Potency is reported as “inactive”.
With `Cc1cc2nc(-c3ccc(NC(=O)c4cccnc4)cc3)oc2cc1C` the Potency was 12.6 µM (active).
In the case of `CC(=O)N1CCN(C(=O)c2cccc(S(=O)(=O)Nc3ccc(C)cc3)c2)CC1`, the Potency is reported as “inactive”.
In the case of `Cc1nc2ccccc2c2oc(C(=O)NCC3CCCO3)cc12` (stereo not given), the Potency is reported as “inactive”.
For `Cc1ccc(C(=O)NCC2CCCO2)o1` (stereo not given), the Potency was “inactive”.
`Cc1ccnc(N2CCC(C(=O)NC3CCCCCC3)CC2)n1` was tested, and the Potency was “inactive”.
For `C=CCn1c(C)cc(C(=O)CN2C(=O)c3ccccc3C2=O)c1C`, the Potency was 3.98 µM (active).
In the case of `O=C(c1csnn1)N1CCC[C@@]2(CCN(c3cccc(-c4ccccc4)c3)C2)C1`, the activity change, negative = inhibition is reported as 0.28% [at 11.4 µM] (inactive).
In the case of `O=C(Cn1[nH]c(=O)c2ccccc2c1=O)Nc1cccc(-c2nnc3n2CCCCC3)c1`, the Potency is reported as “inactive”.
In the case of `CCc1ccccc1N(CC(=O)N1CCN(c2ccccc2F)CC1)S(C)(=O)=O`, the Potency is reported as “inactive”.
With `Cc1cc(=O)oc(C)c1C(=O)Nc1cnc2ccccc2c1` the Potency was “inactive”.
`CC(C)CCNC(=O)C(C)N(C(=O)Cn1nnc(-c2ccc(F)cc2)n1)C1CCCC1` (stereo not given) was tested, and the Potency was “inactive”.
For `O=C(c1cccs1)N1CCC(c2nc3ccccc3s2)CC1`, the Potency was “inactive”.
With `Cn1c(-c2ccco2)nc2cc3ccccc3cc21` the Potency was 0.501 µM (active).
With `CCOC(=O)c1c(C)[nH]c(C(=O)COc2ccc3c(c2)OCO3)c1C` the Potency was “inactive”.
